Assay results reported in the supplement of paper PMC10849652.
The full data set covers some 7,900 targets. This sample favours those with a hit. About 0.6% of all pairs of compound and target were hits. Unmarked numbers belong to inactive results.

How the values were obtained:
Assay in all cases: log2 fold change, soluble protein after heating vs DMSO (PISA); higher = thermal stabilisation; K562 cells, 10 uM, 30 min; active = over 0.2 and 3.5 SD of the protein, either way, in both replicates (recomputed)
[1] = compound: C#Cc1cccc(Nc2ncnc3cc(OCCOC)c(OCCOC)cc23)c1 [erlotinib]
Outline: (§1)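 Soluble protein was quantified by TMTpro 16plex LC-MS/MS after channel sums were equalised. It was obtained as the supernatant after 21,000xg for 90 min from pooled aliquots of K562 cells (2×10^6 cells/mL, 10 μM compound, 30 min) heated for 3 min across 48°C-58°C and extracted in PBS with 0.5% NP-40 at 4°C. Thermal stability values are relative to control samples and come from duplicates. They are given as log2 fold changes.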

[2] = compound: C/C(=N\NC(=O)C1=CC(=CC=C1)S(=O)(=O)N2CCOCC2)/C3=C(C=CC(=C3)Cl)O
Outline: as §1

[3] = compound: C1=CC(=C(C=C1Cl)C2=NC3=NC=CN=C3C(=N2)NC4=CC=NC=C4)F
Outline: as §1

[4] = compound: C1=CC(=CC=C1C2=NC3=C(N2)C=C(C=C3)C(=O)N)OC4=CC=C(C=C4)Cl
Outline: as §1

[5] = compound: C1=CC2=C(C=CC(=C2)/C=C\3/C(=O)NC(=NCC4=CC=CS4)S3)N=C1
Outline: as §1

[6] = compound: C1=CC2=NC=CN=C2C=C1/C=C/3\C(=O)NC(=O)S3
Outline: as §1

[7] = compound: C1=CC=C(C=C1)C2=NC(=C(N2)C3=CC=NC=C3)C4=CC(=C(C=C4)Cl)O
Outline: as §1

[8] = compound: C1=CC=C2C(=C1)C3=NNC4=CC=CC(=C43)C2=O
Outline: as §1

[9] = compound: C1CCN(C1)C(=O)NC2=CC=CC(=C2)NC3=NC=C(C(=N3)NCCC4=CN=CN4)Br
Outline: as §1

[10] = compound: C1CN(CCC1(CC2=CC=C(C=C2)Cl)N)C3=NC=NC4=C3C=CN4
Outline: as §1

UniProt P35612, sequence (P35612 whole entry, looked up): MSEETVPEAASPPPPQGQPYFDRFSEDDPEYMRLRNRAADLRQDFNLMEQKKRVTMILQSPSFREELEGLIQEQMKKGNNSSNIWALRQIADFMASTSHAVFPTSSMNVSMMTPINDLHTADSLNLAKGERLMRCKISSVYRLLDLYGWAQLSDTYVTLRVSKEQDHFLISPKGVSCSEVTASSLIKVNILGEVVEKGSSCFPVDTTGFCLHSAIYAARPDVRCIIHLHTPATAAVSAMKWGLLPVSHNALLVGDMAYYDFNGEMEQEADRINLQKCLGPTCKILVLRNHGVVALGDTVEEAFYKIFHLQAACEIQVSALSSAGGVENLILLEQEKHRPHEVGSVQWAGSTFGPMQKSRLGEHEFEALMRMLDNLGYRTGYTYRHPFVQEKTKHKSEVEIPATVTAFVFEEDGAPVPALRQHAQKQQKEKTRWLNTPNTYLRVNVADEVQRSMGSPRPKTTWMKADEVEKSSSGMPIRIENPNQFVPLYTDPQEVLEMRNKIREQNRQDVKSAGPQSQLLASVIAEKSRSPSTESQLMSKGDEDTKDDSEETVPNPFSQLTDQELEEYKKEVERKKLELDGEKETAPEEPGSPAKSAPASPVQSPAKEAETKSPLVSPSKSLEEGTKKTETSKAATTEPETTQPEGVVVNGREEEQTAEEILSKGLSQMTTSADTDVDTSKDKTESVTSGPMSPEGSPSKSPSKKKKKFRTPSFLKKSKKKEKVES
UniProt Q9BX63, sequence (Q9BX63 whole entry, looked up): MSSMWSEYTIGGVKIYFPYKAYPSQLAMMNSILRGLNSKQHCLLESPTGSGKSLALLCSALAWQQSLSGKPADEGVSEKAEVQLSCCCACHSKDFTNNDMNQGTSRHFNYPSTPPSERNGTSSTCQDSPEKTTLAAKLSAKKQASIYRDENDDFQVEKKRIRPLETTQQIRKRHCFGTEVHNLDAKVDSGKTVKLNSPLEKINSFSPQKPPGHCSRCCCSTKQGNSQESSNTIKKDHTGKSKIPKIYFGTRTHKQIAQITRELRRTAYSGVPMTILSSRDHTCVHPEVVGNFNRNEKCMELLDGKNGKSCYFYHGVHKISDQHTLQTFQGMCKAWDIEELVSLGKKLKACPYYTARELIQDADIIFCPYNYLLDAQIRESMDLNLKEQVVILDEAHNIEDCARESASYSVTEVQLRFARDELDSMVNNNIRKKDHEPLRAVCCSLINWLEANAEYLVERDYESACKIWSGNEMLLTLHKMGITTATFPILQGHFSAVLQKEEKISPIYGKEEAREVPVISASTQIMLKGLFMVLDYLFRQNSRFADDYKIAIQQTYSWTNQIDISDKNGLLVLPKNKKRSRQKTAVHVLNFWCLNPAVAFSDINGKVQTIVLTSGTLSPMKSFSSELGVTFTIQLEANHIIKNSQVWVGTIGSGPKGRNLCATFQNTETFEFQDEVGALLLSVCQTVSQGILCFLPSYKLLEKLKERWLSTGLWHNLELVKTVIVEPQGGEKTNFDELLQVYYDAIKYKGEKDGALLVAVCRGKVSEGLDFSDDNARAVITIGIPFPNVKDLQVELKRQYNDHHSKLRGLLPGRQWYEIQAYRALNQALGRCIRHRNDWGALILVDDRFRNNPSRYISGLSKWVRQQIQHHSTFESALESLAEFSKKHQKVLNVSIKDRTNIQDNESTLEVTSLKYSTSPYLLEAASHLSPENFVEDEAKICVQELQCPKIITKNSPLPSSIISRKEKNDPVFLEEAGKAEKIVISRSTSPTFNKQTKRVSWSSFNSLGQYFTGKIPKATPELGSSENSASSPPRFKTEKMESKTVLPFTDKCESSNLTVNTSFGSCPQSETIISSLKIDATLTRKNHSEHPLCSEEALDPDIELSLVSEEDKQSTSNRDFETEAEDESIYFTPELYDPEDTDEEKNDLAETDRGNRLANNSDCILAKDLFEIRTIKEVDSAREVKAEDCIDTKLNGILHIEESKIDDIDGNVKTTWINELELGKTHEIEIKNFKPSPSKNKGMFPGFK
UniProt Q9NWX5, sequence (Q9NWX5 whole entry, looked up): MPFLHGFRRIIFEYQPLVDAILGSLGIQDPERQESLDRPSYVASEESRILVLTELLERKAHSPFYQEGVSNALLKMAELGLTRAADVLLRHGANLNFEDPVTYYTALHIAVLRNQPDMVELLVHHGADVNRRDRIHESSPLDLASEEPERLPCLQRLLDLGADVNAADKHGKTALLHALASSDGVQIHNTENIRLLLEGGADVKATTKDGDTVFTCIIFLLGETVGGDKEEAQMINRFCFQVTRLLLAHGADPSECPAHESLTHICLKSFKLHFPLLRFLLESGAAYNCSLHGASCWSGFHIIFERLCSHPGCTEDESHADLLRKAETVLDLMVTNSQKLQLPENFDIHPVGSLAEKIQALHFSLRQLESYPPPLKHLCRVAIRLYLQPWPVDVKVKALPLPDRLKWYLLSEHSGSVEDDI
UniProt O43865, sequence (O43865 whole entry, looked up): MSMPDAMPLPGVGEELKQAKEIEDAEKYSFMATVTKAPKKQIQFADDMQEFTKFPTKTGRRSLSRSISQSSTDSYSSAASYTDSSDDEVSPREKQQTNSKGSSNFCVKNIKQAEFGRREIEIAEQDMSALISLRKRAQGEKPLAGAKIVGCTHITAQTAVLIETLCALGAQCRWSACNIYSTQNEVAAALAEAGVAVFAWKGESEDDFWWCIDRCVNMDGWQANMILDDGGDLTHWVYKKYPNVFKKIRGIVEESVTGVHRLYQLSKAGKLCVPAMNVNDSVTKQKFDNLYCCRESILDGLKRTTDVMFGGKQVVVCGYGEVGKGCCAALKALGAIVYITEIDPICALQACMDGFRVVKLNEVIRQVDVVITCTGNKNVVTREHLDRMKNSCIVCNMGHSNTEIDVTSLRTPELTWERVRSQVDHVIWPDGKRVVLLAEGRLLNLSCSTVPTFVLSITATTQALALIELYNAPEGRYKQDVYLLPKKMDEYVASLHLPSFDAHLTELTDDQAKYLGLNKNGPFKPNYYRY
UniProt Q66PJ3, sequence (Q66PJ3 whole entry, looked up): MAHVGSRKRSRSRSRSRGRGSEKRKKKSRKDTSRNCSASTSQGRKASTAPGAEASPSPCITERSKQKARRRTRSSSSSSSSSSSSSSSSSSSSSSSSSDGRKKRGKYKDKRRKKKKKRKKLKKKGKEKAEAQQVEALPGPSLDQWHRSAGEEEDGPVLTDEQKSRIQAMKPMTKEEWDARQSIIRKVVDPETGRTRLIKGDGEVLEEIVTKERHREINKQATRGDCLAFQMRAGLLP
UniProt Q99758, sequence (Q99758 whole entry, looked up): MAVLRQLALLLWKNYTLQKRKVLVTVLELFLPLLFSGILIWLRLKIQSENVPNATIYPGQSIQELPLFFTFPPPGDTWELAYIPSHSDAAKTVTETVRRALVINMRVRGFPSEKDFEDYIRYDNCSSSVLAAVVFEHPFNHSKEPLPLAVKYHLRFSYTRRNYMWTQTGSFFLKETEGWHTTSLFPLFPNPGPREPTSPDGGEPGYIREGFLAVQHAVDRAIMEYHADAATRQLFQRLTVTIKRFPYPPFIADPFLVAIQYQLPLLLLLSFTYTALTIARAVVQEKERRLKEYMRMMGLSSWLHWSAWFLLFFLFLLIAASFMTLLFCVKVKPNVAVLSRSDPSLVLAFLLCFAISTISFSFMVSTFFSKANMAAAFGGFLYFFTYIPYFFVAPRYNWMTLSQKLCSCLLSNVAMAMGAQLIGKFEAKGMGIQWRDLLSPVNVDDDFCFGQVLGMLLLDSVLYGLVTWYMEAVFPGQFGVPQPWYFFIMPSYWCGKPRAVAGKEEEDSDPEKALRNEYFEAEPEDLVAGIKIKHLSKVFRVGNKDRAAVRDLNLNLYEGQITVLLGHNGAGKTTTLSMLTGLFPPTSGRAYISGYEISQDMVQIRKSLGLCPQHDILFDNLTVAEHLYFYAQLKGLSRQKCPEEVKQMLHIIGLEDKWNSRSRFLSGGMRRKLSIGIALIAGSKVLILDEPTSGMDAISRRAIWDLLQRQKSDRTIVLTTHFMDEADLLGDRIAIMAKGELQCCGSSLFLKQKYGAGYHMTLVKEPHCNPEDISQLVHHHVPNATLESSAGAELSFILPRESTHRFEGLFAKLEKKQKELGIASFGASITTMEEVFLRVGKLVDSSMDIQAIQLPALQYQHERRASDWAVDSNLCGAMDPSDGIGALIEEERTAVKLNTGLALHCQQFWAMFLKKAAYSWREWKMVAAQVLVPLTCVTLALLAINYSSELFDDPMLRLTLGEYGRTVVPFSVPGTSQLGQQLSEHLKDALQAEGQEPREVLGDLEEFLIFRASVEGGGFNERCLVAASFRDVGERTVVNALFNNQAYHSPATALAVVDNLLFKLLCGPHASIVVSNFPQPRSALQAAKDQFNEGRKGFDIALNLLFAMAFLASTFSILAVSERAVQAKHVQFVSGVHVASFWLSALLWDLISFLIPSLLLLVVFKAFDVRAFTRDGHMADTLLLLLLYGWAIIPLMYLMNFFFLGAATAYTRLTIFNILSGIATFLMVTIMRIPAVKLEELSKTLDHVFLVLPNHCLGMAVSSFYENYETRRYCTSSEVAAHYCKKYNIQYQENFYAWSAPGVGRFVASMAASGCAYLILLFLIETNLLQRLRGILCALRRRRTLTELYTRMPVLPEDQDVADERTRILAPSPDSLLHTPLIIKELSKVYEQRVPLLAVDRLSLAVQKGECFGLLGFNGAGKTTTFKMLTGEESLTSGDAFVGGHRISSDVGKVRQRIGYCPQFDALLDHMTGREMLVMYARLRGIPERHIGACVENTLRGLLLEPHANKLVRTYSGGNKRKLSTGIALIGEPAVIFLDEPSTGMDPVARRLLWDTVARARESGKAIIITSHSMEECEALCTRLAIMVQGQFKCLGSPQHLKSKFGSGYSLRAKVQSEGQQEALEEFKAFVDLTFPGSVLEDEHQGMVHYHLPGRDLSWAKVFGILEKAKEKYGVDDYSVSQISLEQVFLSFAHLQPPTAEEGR
UniProt Q92934, sequence (Q92934 whole entry, looked up): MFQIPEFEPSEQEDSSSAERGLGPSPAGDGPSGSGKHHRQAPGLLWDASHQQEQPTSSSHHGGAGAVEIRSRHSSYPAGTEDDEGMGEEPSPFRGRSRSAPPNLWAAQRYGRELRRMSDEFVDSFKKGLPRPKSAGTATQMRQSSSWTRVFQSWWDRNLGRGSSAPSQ

Row | Target | log2 fold change [1] | log2 fold change [2] | log2 fold change [3] | log2 fold change [4] | log2 fold change [5] | log2 fold change [6] | log2 fold change [7] | log2 fold change [8] | log2 fold change [9] | log2 fold change [10]
1 | ARAF (UniProt P10398) | 0.014 | 0.096 | 0.061 | 0.014 | 0.26 | -0.012 | 0.077 | -0.187 | -0.017 | 0.035
2 | ACSM3 (UniProt Q53FZ2) | 0.078 | 0.01 | 0.076 | -0.235 | 0.088 | -0.009 | -0.078 | -0.072 | 0.009 | 0.01
3 | BRIP1 (UniProt Q9BX63) | -0.009 | 0.076 | -0.153 | 0.018 | 0.075 | -0.082 | -0.048 | 0.023 | -0.064 | -0.045
4 | ARL6IP4 (UniProt Q66PJ3) | 0.041 | 0.06 | -0.085 | -0.01 | -0.08 | 0 | -0.12 | 0.117 | 0.003 | 0.039
5 | ADD2 (UniProt P35612) | 0.008 | -0.011 | 0.025 | 0.004 | -0.004 | 0.022 | 0.012 | -0.005 | 0.004 | 0.016
6 | BLVRB (UniProt P30043) | 0.03 | 0.112 | 0.237 (active) | -0.031 | -0.015 | 0.072 | 0.042 | 0.014 | 0.001 | 0.056
7 | ATP23 (UniProt Q9Y6H3) | 0.021 | -0.079 | -0.017 | 0.033 | 0.051 | 0.027 | 0.009 | 0.033 | 0.007 | -0.014
8 | BPHL (UniProt Q86WA6) | -0.016 | 0.053 | 0.057 | -0.016 | 0.142 | 0.058 | -0.028 | 0.02 | -0.38 (active) | 0.182
9 | ATL2 (UniProt Q8NHH9) | -0.004 | 0 | 0.081 | 0.004 | 0.049 | 0.012 | 0.049 | 0.014 | 0.077 | 0
10 | ALDH9A1 (UniProt P49189) | 0.131 | 0.021 | 0.035 | -0.077 | -0.023 | 0.013 | -0.103 | 0.043 | 0.035 | 0.045
11 | ANP32E (UniProt Q9BTT0) | 0.211 | 0.038 | 0.114 | -0.062 | 0.027 | -0.025 | 0 | -0.014 | -0.026 | -0.084
12 | ADPRHL2 (UniProt Q9NX46) | 0.03 | 0.024 | 0.122 | 0.048 | 0.043 | 0.006 | 0.019 | 0.049 | 0.003 | -0.165
13 | BCAP29 isoform 2 (UniProt Q9UHQ4) | -0.02 | 0.002 | 0.077 | 0.062 | -0.026 | 0.086 | -0.034 | 0.038 | 0.062 | -0.022
14 | BRD8 (UniProt Q9H0E9) | -0.057 | -0.036 | -0.067 | 0.068 | -0.005 | 0.037 | -0.074 | -0.064 | 0.016 | -0.058
15 | AGO1 (UniProt Q9UL18) | 0.031 | -0.061 | 0.05 | -0.091 | 0.032 | 0.005 | 0.01 | -0.08 | -0.008 | 0.046
16 | AFDN isoform 1 (UniProt P55196) | -0.008 | 0.072 | 0.002 | -0.003 | -0.136 | -0.018 | -0.082 | -0.005 |  | 
17 | BAD (UniProt Q92934) | 0.049 | 0.079 | 0.022 | 0.124 | 0.083 | 0.023 | 0.01 | 0.025 |  | 
18 | ACTBL2 (UniProt Q562R1) | -0.247 | -0.805 | 0.093 | 0.025 | -0.419 | -0.215 | 0.047 | 0.147 |  | 
19 | BOP1 (UniProt Q14137) | -0.003 | 0.038 | -0.144 | 0 | -0.053 | 0.041 | -0.153 | -0.014 | 0.043 | 0.036
20 | ARL6IP6 (UniProt Q8N6S5) | 0.064 | 0.116 | -0.102 | 0.034 | -0.006 | 0.001 | 0.201 | -0.087 | 0.01 | -0.036
21 | AHCYL1 (UniProt O43865) | 0.083 | -0.032 | -0.008 | -0.042 | 0.001 | 0.086 | 0.09 | 0.118 | 0.077 | 0.104
22 | BRD4 (UniProt O60885) | -0.151 | 0.078 | 0.054 | 0.003 | 0.025 | -0.003 | 0.213 | -0.002 | -0.121 | -0.117
23 | ASB6 (UniProt Q9NWX5) | -0.024 | -0.603 (active) | -0.263 | -0.067 | 0.184 | -0.084 | 0.101 | -0.032 |  | 
24 | ATP1A1 (UniProt P05023) | 0.003 | 0.02 | 0.017 | -0.012 | -0.036 | 0.012 | -0.017 | -0.032 | -0.015 | 0.057
25 | ABCA3 (UniProt Q99758) | 0.011 | 0.087 | 0.002 | 0.057 | -0.027 | -0.056 | 0.01 | 0.031 | 0.094 | -0.034
26 | AARSD1 isoform 3 (UniProt Q9BTE6) | 0.05 | -0.736 (active) | 0.113 | -0.014 | -0.027 | 0.008 | -0.015 | 0.053 | -0.006 | -0.086
27 | AP2A1 (UniProt O95782) | -0.019 | 0.012 | -0.035 | 0.003 | -0.041 | 0.003 | 0.057 | -0.381 (active) | -0.527 (active) | -0.038
28 | AKR1C2 (UniProt P52895) | 0.07 | 0.014 | -0.101 | -0.092 | 0.001 | 0.085 | 0.292 | -0.038 | 0.044 | -0.028
